Laboratory results from the supplement of paper PMC9177965.

Tested on: HT29 sg-Ctrl (RNF43 wildtype)
Assay: cell viability activity relative to DMSO (negative = inhibition); higher = more viable cells (less growth inhibition)
Details: 5 µM; 96 h
Experimental: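 Broad Repurposing Library primary screen at a single dose of 5 uM. HT29 sg-Ctrl and HT29 RNF43 G659fs CRISPR-edited isogenic cells were seeded at 2500 cells/well in 384-well plates in duplicate and treated for 96 h. Viability was read by CellTiter-Glo and reported as % activity relative to DMSO, with MG132 as the positive control (negative = growth inhibition).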

C[C@H](Oc1ccc(S(C)(=O)=O)cc1C(=O)N1CCN(c2ncc(C(F)(F)F)cc2F)CC1)C(F)(F)F
cell viability activity: -57.9%

COc1ccc2[nH]c(C(=O)c3ccccc3)cc2c1
cell viability activity: -55.7%

Nc1nccc2c1ncn2C1C=C(CO)C(O)C1O (centres undefined)
cell viability activity: -46.7%

CN(Cc1cnc2nc(N)nc(N)c2n1)c1ccc(C(=O)N[C@@H](CCC(=O)O)C(=O)O)cc1
cell viability activity: -66%

C[C@@H](C(=O)O)c1ccc(-c2ccccc2)c(F)c1
cell viability activity: -70.3%

COC(=O)Nc1nc2cc(C(=O)c3ccccc3)ccc2[nH]1
cell viability activity: -51.4%

O=C(O)c1ccccc1-c1c2cc(I)c(=O)c(I)c-2oc2c(I)c(O)c(I)cc12
cell viability activity: -16.3%

CCCCCCCC(=O)N[C@H](CN1CCCC1)[C@H](O)c1ccc2c(c1)OCCO2
cell viability activity: -40.4%

COc1cccc(OCCCN)c1-c1cc(Nc2cnc(C#N)cn2)n[nH]1
cell viability activity: -86.9%

Cn1cnc2c(F)c(Nc3ccc(Br)cc3F)c(C(=O)NOCCO)cc21
cell viability activity: -82.9%

CC(C)/N=c1\cc2n(-c3ccc(Cl)cc3)c3ccccc3nc-2cc1Nc1ccc(Cl)cc1
cell viability activity: -75.7%

CCCCc1ccc2[nH]c(NC(=O)OC)nc2c1
cell viability activity: -76.7%

CN1CCN(Cc2ccc(Nc3ncc(Cl)c(Nc4ccccc4S(=O)(=O)N(C)C)n3)cc2)CC1
cell viability activity: -96.1%

CN(C)C/C=C/C(=O)Nc1ccc(C(=O)Nc2cccc(Nc3ncc(Cl)c(-c4c[nH]c5ccccc45)n3)c2)cc1
cell viability activity: -86.4%

Clc1ccccc1CNCC1CCC(CNCc2ccccc2Cl)CC1 (centres undefined)
cell viability activity: -19.9%

CCNCCCNCCCCNCCCNCC
cell viability activity: -43.8%

CC(C)C[C@H](NC(=O)[C@H](CCc1ccccc1)NC(=O)CN1CCOCC1)C(=O)N[C@@H](Cc1ccccc1)C(=O)N[C@@H](CC(C)C)C(=O)[C@@]1(C)CO1
cell viability activity: -96.6%

C[C@H]1O[C@@H](O[C@H]2CC[C@@]3(C)[C@H](CC[C@@H]4[C@@H]3C[C@@H](O)[C@]3(C)[C@@H](C5=CC(=O)OC5)CC[C@]43O)C2)C[C@H](O)[C@@H]1O[C@H]1C[C@H](O)[C@H](O[C@H]2C[C@H](O)[C@H](O[C@@H]3O[C@H](CO)[C@@H](O)[C@H](O)[C@H]3O)[C@@H](C)O2)[C@@H](C)O1
cell viability activity: -91.5%

CO[C@H]1C(=O)[C@]2(C)[C@@H](OC)C[C@H]3OC[C@@]3(OC(C)=O)[C@H]2[C@H](OC(=O)c2ccccc2)[C@]2(O)C[C@H](OC(=O)[C@H](O)[C@@H](NC(=O)OC(C)(C)C)c3ccccc3)C(C)=C1C2(C)C
cell viability activity: -50.5%

CN(C)/N=N/c1[nH]cnc1C(N)=O
cell viability activity: -26.5%

CCCS(=O)(=O)Nc1ccc(F)c(C(=O)c2c[nH]c3ncc(Cl)cc23)c1F
cell viability activity: -47.2%

Cc1cn([C@H]2C[C@H](N=[N+]=[N-])[C@@H](CO)O2)c(=O)[nH]c1=O
cell viability activity: -2.51%

COc1cc2c(Nc3ccc(Cl)c(Cl)c3F)ncnc2cc1OC[C@@H]1C[C@@H]2CN(C)C[C@@H]2C1
cell viability activity: -90.3%

COc1cc(/C=C/C(=O)CC(=O)/C=C/c2ccc(O)c(OC)c2)ccc1O
cell viability activity: -84.2%
